Source: PubChem BioAssay
Hits are enriched below; roughly 6.5% of the tested compounds scored in any of these assays.
VACV Venus inh – vaccinia inhibition (Venus reporter); 0.46% of 330,000 active; AID 720580; Vaccinia virus Venus reporter expression, fluorescence; Potency, µM (top dose mostly 36.5 µM), most hits filed as inhibitors; calls by dose curve; tested in A549 cells; also: nearly all actives have a fitted effect of over 30% in size
Vaccinia mCherry – inhibitors of vaccinia virus infection (mCherry reporter signal); 0.63% of 310,000 active; Potency, µM (titrated, usually from 36.5 µM), hits mostly inhibitors; AID 720579; Vaccinia virus mCherry reporter infection, fluorescence; calls by dose curve; tested in A549 cells; also: nearly all actives have a fitted effect of over 35% in size
Lassa entry inh – blocks Lassa virus binding to or entry into cells; Lassa virus pseudotype entry inhibition, cell reporter; Potency, µM (titrated, usually from 37.9 µM), actives largely listed as inhibitors; 1.2% of 300,000 active; calls by dose curve; tested in HEK293 cells; also: nearly all actives have a fitted effect of over 50% in size
FMDV inh – blocks foot and mouth disease virus | FMDV antiviral cell-based qHTS | Potency, µM (titrated, usually from 57.9 µM), hits mostly inhibitors | 1.2% of 410,000 active | AID 1159524; calls by dose curve; tested in HEK293T cells; also: read-out not given here; nearly all actives have a fitted effect of over 45% in size
HCMV antiviral – inhibitors of human cytomegalovirus; activity change, negative = inhibition, % at 57.5 µM; HFF cells, HCMV-luciferase reporter, 72 h; hits give low values; 4.5% of 410,000 active; AID 1259415; in the data active = activity change below about -60%; inconclusive = no clear call, values can overlap the other calls; inactive = above about -39%
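Screen run at 2 compound doses on HFFs infected with reporter HCMV, MOI 1 PFU/cell. Luciferase activity from cell lysates at 72 h post infection gave inhibition relative to buffer-only and Salinomycin wells.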
MARV entry inh – blocks Marburg virus binding to or entry into cells | Potency, µM (highest dose often 37.8 µM), usual class: inhibitors | 1.8% of 300,000 active | Marburg virus pseudotyped entry inhibition, cell reporter; calls by dose curve; tested in HEK293 cells
Hits are given with their value; n = inactive; u = inconclusive; x = no result given.

SMILES	VACV Venus inh	Vaccinia mCherry	Lassa entry inh	FMDV inh	HCMV antiviral	MARV entry inh
CCOC(=O)Cn1c(=O)oc2cc(S(=O)(=O)N3CCC(C(=O)OCC)CC3)ccc21	n	n	n	n	n	n
O=S(=O)(NCc1ccccc1)NCc1ccccc1	n	n	n	n	-68	u
COCCn1nnnc1CN(Cc1ccco1)Cc1cc2cc3c(cc2[nH]c1=O)OCO3	x	x	n	n	n	n
COc1cccc(-c2cnc(-c3ccncc3)nc2C2CCN(C(=O)Cc3csc(C)n3)CC2)c1	n	n	x	n	x	x
Cc1ccc(-n2nc(C)c(C(=O)NCCCN3CCN(c4ccc(F)cc4)CC3)c2-n2cccc2)cc1	n	u	u	n	-70.1	x
C=CC[C@@H](CC(=O)N[C@@H](CO)Cc1ccccc1)C(=O)N[C@@H](COC(=O)[C@@H](CC=C)CC(=O)OC(C)(C)C)Cc1c[nH]c2ccccc12	u	n	x	n	n	x
COc1cc(S(=O)(=O)NCc2ccncc2)c(OC)cc1Cl	n	n	n	n	-79	n
Cc1ccc(C)n1-c1ccc(N2CCOCC2)c([N+](=O)[O-])c1	x	x	x	n	n	x
O=c1[nH]c2cc3c(cc2cc1C(c1nnnn1Cc1ccccc1)N1CCCc2ccccc21)OCO3 (stereo unspecified)	x	x	n	n	-84.6	u
COc1cccc(/C=N/Nc2snc(SC)c2C#N)c1	u	x	5.6µM	n	n	u
Cc1cc(N)ncc1[N+](=O)[O-]	n	n	n	n	n	n
CC(=O)Nc1ccc(C(=O)Nc2cccc(S(=O)(=O)N(C)c3ccccc3)c2)cc1	x	x	x	u	n	x
CCC(Oc1ccccc1F)C(=O)Nc1c(C(=O)c2ccccc2)oc2ccccc12 (stereo unspecified)	n	n	n	n	u	u
OC(CN(c1ccccc1)c1ccccc1)Cn1cnc2ccccc21 (stereo unspecified)	u	x	n	32µM	u	u
COc1ccc(-c2noc(N(c3cccc(Cl)c3)c3nc(-c4ccc(OC)c(OC)c4)no3)n2)cc1OC	u	u	n	n	n	n
COc1ccc(F)cc1CSc1nnnn1-c1ccc(O)cc1	n	u	u	n	-61.7	u
CCOc1ccc(C(=O)Nc2ccc(N3CCN(C)CC3)cc2)cc1Br	u	x	n	n	n	11µM
Nc1nc(=O)n(C2OC(CO)C(O)C2O)cc1Cl (stereo unspecified)	n	n	x	n	x	x
NC(=O)CN1C(=O)C(O)(CC(=O)/C=C\C=C\c2ccccc2)c2ccccc21 (stereo unspecified)	u	u	n	n	-70	n
O=C(Nc1ccnn1C1CCN(Cc2cccc(OCCO)c2)CC1)c1cccc(F)c1	n	n	n	n	n	n
COC(=O)C1=C(C)N(Cc2ccco2)C(=O)/C1=C\c1ccc([N+](=O)[O-])cc1	n	n	u	22µM	n	u
CC1CCCN(C(=O)COc2ccc(Nc3ccccc3)cc2)C1 (stereo unspecified)	n	n	n	n	n	u
C=CCn1c(O)c(N=NC(=O)OCC)c2ccccc21	n	n	n	n	-64	n
CCOC(=O)Cn1c(S(=O)(=O)Cc2ccccc2Cl)nc(-c2ccccc2)c1-c1ccccc1	x	x	11.6µM	n	n	5.17µM
O=C(CNCc1ccccc1Cl)Nc1ccccc1N1CCCCC1	n	n	n	n	n	u
SMILES	VACV Venus inh	Vaccinia mCherry	Lassa entry inh	FMDV inh	HCMV antiviral	MARV entry inh
CN(C)c1ccc(/C=C2\C=Cc3ccccc32)cc1[N+](=O)[O-]	n	n	x	x	x	x
Cc1ccc(S(=O)(=O)N2CCC(=O)N(C(COCc3cccc(C(F)(F)F)c3)C(C)C)CC2)cc1 (stereo unspecified)	u	u	u	u	x	13µM
COc1cccc(/C=N/NC(=O)C(=O)N/N=C/c2cccc(OC)c2O)c1O	n	n	u	n	n	u
Cc1ccccc1-c1ccc2ncnc(NCCN3CCOCC3)c2c1	x	x	x	n	x	x
Cc1c(C(=O)N2CCC(C(=O)Nc3ccc(F)cc3)CC2)sc2nc[nH]c(=O)c12	n	n	n	n	n	x
CCOC(=O)c1ccc(Nc2nc3nonc3nc2Nc2cccc(C)c2C)cc1	u	u	u	u	-97	u
O=C1c2ccccc2S(=O)(=O)c2cc(C(=O)N3CCN(c4ccccc4)CC3)ccc21	n	n	x	n	n	x
CN1CCN(CCc2nc3cc(NC(=O)COc4ccccc4)ccc3n2C)CC1	x	x	n	n	n	n
Cc1ccc(-c2csc(=Nc3ccccc3)n2CCCO)cc1	n	n	n	32µM	n	n
